From PubChem BioAssay AID1745849 (National Center for Advancing Translational Sciences (NCATS), 2022)
Hit rate of the full screen: of about 2,100 compounds, about 320 (15%) were called active. Not shown: some 52% with an inconclusive outcome. The call rests on the fitted dose curve; in most records, active means well fitted cell-killing curve with a large enough effect; inconclusive means small, poorly fitted or top-dose-only effect, or effect the other way; inactive means flat fitted curve, though single readings scatter. The list shows a part of the results.

test: Viability Counterscreen for CMV-Luciferase Assay of Inhibitors of ATXN expression; conditions: HEK-293 CMV-luciferase cells viability, protease fluorescence, 24 h; activity change, negative = cytotoxicity: at the top concentration; further: nearly all actives have a fitted effect of over 55% in size
Excerpt: PI: Daniel Scoles Ph.D. University of Utah School of Medicine, Salt Lake City, Utah MLPCN Grant: NS073009 Spinocerebellar ataxia type 2 (SCA2) is a multisystem neurodegenerative disease caused by a dominantly acting mutation leading to expansion of a polyQ domain in the ataxin-2 protein (ATXN2). SCA2 patients develop progressive ataxia and later lose function in other neuronal systems. Prominent parkinsonian signs develop in some patients. Like many neurodegenerative disorders, no symptomatic or disease-modifying treatments are known. The primary objective of the proposed research is to identify compounds inhibiting ATXN2 expression and to test them for efficacy in SCA2 mouse models. We have developed a cell-based assay paired with an in vivo mouse model using identical luciferase expression constructs. This approach takes advantage of an ATXN2-luciferase transgene, with the luciferase gene flanked by the upstream and downstream portions of the ATXN2 gene. Here we describe a 5-7 dose quantitative high thoroughput screen (qHTS) for compounds lowering ATXN2 expression. We screened the NIH Molecular Libraries Small Molecule Repository (MLSMR) and NCGC's mechanistically annotated (MIPE) and drug repurposing (NPC) collections of compounds for lowering expression of an ATXN2-luciferase reporter in HEK-293 cells. The assay is a multiplexed cell viability assay to ensure target reduction in the absence of cytotoxicity. Secondary qHTS assays included a CMV-luciferase reporter expressed in HEK-293 cells as well as a biochemical assay using recombinant luciferase to detect inhibitors of the reporter enzyme. Compounds that inhibit ATXN2 expression but is not cytotoxic were selected for confirmatory and secondary screens.
PROTOCOL TABLE (as described by Inglese J, Shamu CE and Guy RK. 2007) SEQUENCE No. (e.g., 1, 2, 3, etc.); […] (e.g., Cells, Incubation, Reagent, etc.); VALUE; DESCRIPTION. 1; Cells; 4 uL; white, solid bottom, 1536-well Greiner assay plate. 2; Incubation; 2 hr; 37 degree C in 5% humidified CO2. 3; Compounds; 23 nL; Kalypsis pintool (Wako USA) equipped with a 1536-well pin head. 4; Incubation; 24 hr; 37 degree C in 5% humidfified CO2. 5; Reagent; 1 uL; Gly-Phe-7-Amino-4-trifluoromethylcoumarin. 6; Incubation; 30 min; 37 degree C in 5% humidfified CO2. 7; Detection; Fluorescence; Viewlux plate reader (PerkinElmer). 8; Reagent; 3 uL; SteadyGlo luciferase solution (Promega). 9; Incubation; 5 min; room temperature. 10; Detection; Luminescence; ViewLux plate reader (PerkinElmer). NOTES (numbers refer to Sequence numbers above) 1. HEK-293 cells expressing CMV-luciferase reporter (designated as SC cells) were suspended in phenol-red free DMEM and dispensed in assay plates using a Multidrop Combi dispenser (Thermo Fisher Scientific). 2. Assay plates were incubated. Evaporation was prevented by covering assay plates with metal lids containing holes to allow gas diffusion. 3. Compounds were added in a dose response manner with the final concentrations of 57, 11.4, 2.28, 0.46, 0.091, 0.018, 0.0037 uM. Vehicle-only plates, with DMSO being pin-transferred to columns 5-48, were inserted uniformly at the beginning and the end of each library to monitor and record any shifts in assay performance. 5. 125 uM Gly-Phe-7-Amino-4-trifluoromethylcoumarin (MP Biomedicals) working concentration was used at a final concentration of 25 uM. 7. To assess cell viability; the assay plates were read using the ViewLux high-throughput CCD imager (PerkinElmer), wherein single end-point fluorescence measurement was acquired (excitation 405/10; emission 540/25 nm). 8. Detection reagent SteadyGlo Luciferase (Promega) was added to the assay plate. 10. Luminescence is then measured on the ViewLux imager equipped with a clear emission filter using a 2 sec exposure. […]
On the % scale 0 is the no-effect control and ±100 the full control effect; potency means the concentration at half of the fitted maximal effect.

Compound | activity change, negative = cytotoxicity | Potency
CCn1c2ccccc2c2cc(/C=C(/C#N)C(N)=S)ccc21 | -29.2% (inactive) | 
CC(NC1=CC(=O)c2cccnc2C1=O)C(O)c1ccccc1 (configuration not stated) |  | 17.8 µM (active)
O=C(Nc1cnn(C23CC4CC(CC(C4)C2)C3)c1)c1cnn2c(C(F)(F)F)cc(-c3ccco3)nc12 |  | 12.6 µM (active)
Cc1cc(N/N=C\c2ccc(Br)cc2)nc(-n2nc(C)cc2C)n1 | -7.45% [at 57.5 µM] (inactive) | 
CC(C)(CC(=O)N1CCN(c2ccc(Cl)cc2)CC1)CC1=NS(=O)(=O)c2ccccc2N1 | -18.6% (inactive) | 
CCOC(=O)c1cnc(-n2nc(C)cc2C)nc1NNc1cc(C)nc(-c2ccccc2)n1 |  | 8.91 µM (active)
Cc1ccc(NC(=O)CSc2ccc(Br)cc2)cc1S(=O)(=O)N1CCOCC1 | -20.3% [at 57.5 µM] (inactive) | 
O=C(CCCOc1ccc(Cl)cc1Cl)N/N=C/c1ccccc1O |  | 3.98 µM (active)
Cc1ccc(NC(=O)/C=C/c2ccc([N+](=O)[O-])s2)c(C)c1 | 10.5% (inactive) | 
O=C(N/N=C(\Cc1ncc[nH]1)c1ccccc1)c1cccnc1 | -16.1% (inactive) | 
CCCN(CCC)S(=O)(=O)c1ccc(C(=O)Nc2nnc(-c3cc(OC)cc(OC)c3)o2)cc1 |  | 7.08 µM (active)
CC1(C(=O)NC2CCN(Cc3ccccc3)CC2)CCN1Cc1ccc2ccccc2c1 (configuration not stated) | -17.7% (inactive) | 
Cc1ccc(N=Nc2ccc(O)c3ncccc23)cc1 |  | 10 µM (active)
O=C(Nc1ccc(Br)cc1)c1cccc(OC(=S)N2CCOCC2)c1 | 12.8% (inactive) | 
CC(C)(C)c1ccc(OCCn2nc(C(=O)O)c3ccccc3c2=O)cc1 | -4.92% [at 57.5 µM] (inactive) | 
Cc1ccc(Nc2c(-c3ccccn3)nc3cc(C)ccn23)cc1 |  | 3.55 µM (active)
CCN(CC)CCNC1=NCCn2c1cc1cc(OC)ccc12 | -15.7% (inactive) | 
CC[n+]1c(C=C2C=C(C)OC(C)=C2)sc2ccccc21 |  | 14.1 µM (active)
CC(=O)N1c2ccc(S(=O)(=O)N3CCC(C(=O)N4CCN(c5ccc(Cl)cc5)CC4)CC3)cc2CC1C (configuration not stated) | -27.4% [at 57.5 µM] (inactive) | 
OCCN1CCN(C2CCC(c3ccc(F)cc3)c3ccc(F)cc32)CC1 (configuration not stated) | -5.95% [at 57.5 µM] (inactive) | 
N#C/C(=C\C=C\c1ccccc1[N+](=O)[O-])C(=O)NCc1ccccc1 |  | 3.16 µM (active)
CCn1c(C)cc(C(=O)COC(=O)c2ccccc2[N+](=O)[O-])c1C | -4.45% [at 57.5 µM] (inactive) | 
CNc1ccccc1C(=O)OC(C)C(=O)Nc1ccc(Cl)cn1 (configuration not stated) | -0.359% (inactive) | 
Cc1cccc(OCCCC(=O)Nc2nc3ccccc3[nH]2)c1 | -23.8% (inactive) | 

Compound | activity change, negative = cytotoxicity | Potency
CN(CC(=O)Nc1cccc(F)c1)CC(=O)Nc1cccc2ccccc12 | -9.2% [at 57.5 µM] (inactive) | 
N#Cc1c(N)n(C2OC(CO)C(O)C2O)c2ncnc(N)c12 (configuration not stated) |  | 1.41 µM (active)
Cc1ccccc1N=Nc1ccc(O)c2ncccc12 |  | 7.94 µM (active)
NNC(=O)/C(=N/Nc1ccccc1)S(=O)(=O)c1ccc(Cl)cc1 |  | 10 µM (active)
COc1cc(CNCc2ccncc2)cc(Br)c1OCc1ccccc1F | -8.06% (inactive) | 
COc1ccc(O)c(/C=N/NC(=O)c2ccc(N3CCCC3=O)cc2)c1 | -7.9% [at 57.5 µM] (inactive) | 
CCCn1ncc(CN2CCC(C(=O)Nc3cccc(-c4cccc(F)c4)c3)CC2)c1C | -27.1% [at 57.5 µM] (inactive) | 
CCOc1ccc(NCc2cccn2-c2nnc(N3CCC(C(=O)NCCCN4CC(C)CC(C)C4)CC3)s2)cc1 (configuration not stated) | -19.6% (inactive) | 
Cc1cc(C)n(-c2ccc(C(=O)N3CCN(S(=O)(=O)c4cccc(Br)c4)CC3)cc2)n1 | 3.92% (inactive) | 
Nc1nc(NCCc2ccccc2)nc(NCc2ccccc2)c1[N+](=O)[O-] | -23.9% [at 57.5 µM] (inactive) | 
COc1ccc2c(c1)CC(N1CCN(C)CC1)c1cc(OC)ccc1S2 (configuration not stated) |  | 28.2 µM (active)
N#Cc1cc2cc3c(cc2nc1SCC(=O)N1CCOCC1)OCCO3 | 0.63% (inactive) | 
COc1ccc(C(=O)Cn2c(C(=O)/C=C/c3ccccc3)nc3ccccc32)cc1 |  | 3.16 µM (active)
CCN1CCN(Cc2ccc(NC(=O)c3ccc(C)c(NC(=O)c4nccnc4N)c3)cc2C(F)(F)F)CC1 | -25.1% [at 57.5 µM] (inactive) | 
CS(=O)(=O)Nc1cccc(NC(=O)c2cccc3c(-c4cccc(C(N)=O)c4)coc23)c1 |  | 17.8 µM (active)
CN(C)CCNc1ncnc2c1ncn2[C@H]1CN(Cc2ccc(-c3ccccc3)cc2)C[C@@H](CO)O1 | -5.63% [at 57.5 µM] (inactive) | 
COc1ccc(-n2nc(C(=O)NCC(=O)Nc3cccc(Cl)c3)c3ccccc3c2=O)cc1OC | -8.61% [at 57.5 µM] (inactive) | 
CC(=O)c1ccc(S(=O)(=O)N2CCN(CCOc3ccc(Br)cc3)CC2)cc1 | -20.8% (inactive) | 
CCOc1ccc(/C=C/[N+](=O)[O-])c2ccccc12 |  | 20 µM (active)
CC(C)(O)C#Cc1ccc([C@@H]2C[C@H]3CN(c4ccccc4)C(=O)[C@]34CCCN24)s1 |  | 11.2 µM (active)
OC[C@@H]1CN(Cc2ccncc2)C[C@H](n2cnc3c(N4CCN(c5ccccc5)CC4)ncnc32)O1 | -2.73% (inactive) | 
CC1CC(C)CN(CCCNC(=O)c2cc3c(s2)-c2ccccc2OC3)C1 (configuration not stated) | -13.8% (inactive) | 
Cc1cc(C(=O)CN2C(=O)c3ccccc3S2(=O)=O)c(C)n1CC1CCCO1 (configuration not stated) | 7.21% [at 57.5 µM] (inactive) | 
